Reference: PubChem BioAssay (NCATS)
Inconclusive results are not listed. Activity calls are given as the source filed them. Calls follow the shape of the dose curve; as a rule, active = well fitted cell-killing curve with a large enough effect; inconclusive = small, poorly fitted or top-dose-only effect; inactive = flat fitted curve, though single readings scatter.

Target: Phenylethanolamine N-methyltransferase (Homo sapiens) (UniProt P11086)
Test: Confirmatory Screen for Target Class Profiling of Small Molecule Inhibitors of Methyltransferases (AID 1745852)
Settings: MTase-Glo luminescence, SAH detection, recombinant enzyme; measured here: PNMT max response; stronger effect = lower value

Phenylethanolamine N-methyltransferase (Homo sapiens), sequence (P11086 whole entry, looked up): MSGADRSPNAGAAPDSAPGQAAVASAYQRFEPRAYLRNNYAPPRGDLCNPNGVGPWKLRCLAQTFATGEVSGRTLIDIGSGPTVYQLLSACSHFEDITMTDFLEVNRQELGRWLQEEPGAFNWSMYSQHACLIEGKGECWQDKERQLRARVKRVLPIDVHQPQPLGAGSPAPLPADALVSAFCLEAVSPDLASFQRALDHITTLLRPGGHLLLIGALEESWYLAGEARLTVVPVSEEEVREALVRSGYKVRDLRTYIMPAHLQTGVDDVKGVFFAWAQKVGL

Row | SMILES | activity [%]
1 | CC(O)(CC(=O)O)CC(=O)OCc1ccc(O[C@@H]2O[C@H](CO)[C@@H](O)[C@H](O)[C@H]2O)cc1 (some centres not stated) | 1.08
2 | C[C@]12C[C@@H](O)[C@@H]3C[C@@]1(O[C@@H]1O[C@H](CO)[C@@H](O)[C@H](O)[C@H]1O)[C@]3(COC(=O)c1ccccc1)C(=O)O2 | 6.78
3 | Cc1cc(N(C)C)ccc1-c1nc2ccc(-c3nc4ccc(N5CCN(C)CC5)cc4[nH]3)cc2[nH]1 | -3.42
4 | COc1cc2c(NC3CCN(CC4CCCCC4)CC3)nc(N3CCCN(C(C)C)CC3)nc2cc1OCCCN1CCCCC1 | -1.55
5 | COc1cc(NC(=O)Nc2cccc(CNC(=O)O[C@H]3CCOC3)c2)ccc1-c1cnco1 | -5.11
6 | O=C(c1ccccc1)c1ccc2nc(NC(=O)c3csc(C4CCN(c5ncnc6ccsc56)CC4)n3)[nH]c2c1 | -13.7
7 | CCCCc1nc2cc(/C=C/C(=O)NO)ccc2n1CCN(CC)CC | 3.65
8 | CC1=CC(=O)C2(OC3OC(C)C(O)C(OC(=O)/C=C/c4ccccc4)C3O)C=COC(OC3OC(CO)C(O)C(O)C3O)C12 (configuration not stated) | 1.5
9 | CN1CCN(C2CCC(n3cc(-c4ccc(Oc5ccccc5)cc4)c4c(N)ncnc43)CC2)CC1 (configuration not stated) | -72
10 | Cc1cc(O)c(-c2ccc([C@@H](C)CN(C)C)cc2)c2c1[nH]c(=O)c1sccc12 | -48.7
11 | COC(=O)C1=CO[C@@H](O[C@@H]2O[C@H](CO[C@@H]3O[C@H](COC(=O)/C=C/c4cc(OC)c(O)c(OC)c4)[C@@H](O)[C@H](O)[C@H]3O)[C@@H](O)[C@H](O)[C@H]2O)[C@@H]2C(CO)=CC[C@H]12 | -1.68
12 | CC1(C)CC[C@]2(C(=O)O[C@@H]3O[C@H](CO)[C@@H](O)[C@H](O)[C@H]3O)CC[C@]3(C)C(=CCC4[C@@]5(C)C[C@@H](O)[C@H](O)C(C)(C)C5CC[C@]43C)C2[C@@H]1O (some centres not stated) | -0.0843
13 | CCOc1cc2ncc(C#N)c(Nc3ccc(F)c(Cl)c3)c2cc1NC(=O)/C=C/CN(C)C | -97.3
14 | CC(C)CCC1(O)C(=O)C(C)(C)C(O[C@@H]2O[C@H](CO)[C@@H](O)[C@H](O)[C@H]2O)C(C)(C)C1O (some centres not stated) | -2.04
15 | COc1cc(N2CCC(N3CCN(C)CC3)CC2)ccc1Nc1ncc(Cl)c(-c2c[nH]c3ccccc23)n1 | -23.1
16 | COc1cc2nc(N3CCCC3)nc(NCCCCCN3CCCC3)c2cc1OC | -0.684

Row | SMILES | activity [%]
17 | CCN(CC)CCN(Cc1ccc(-c2ccc(C(F)(F)F)cc2)cc1)C(=O)Cn1c(SCc2ccc(F)cc2)nc(=O)c2c1CCC2 | -1.88
18 | Oc1ccc(CNc2ccccc2F)c2cccnc12 | 6.4
19 | C=C(C(=O)O)[C@@H]1CC[C@@]2(C)CC[C@H](O)[C@@]2(C(C)=O)C1 | -3.81
20 | N#Cc1ccc(-c2cnc3[nH]cc(NC(=O)c4cccnc4)c3c2)cc1 | -6.92
21 | CC(C)=CCC(O)/C(C)=C/CO[C@@H]1O[C@H](CO)[C@@H](O)[C@H](O)[C@H]1O (some centres not stated) | 5.19
22 | C=C(C)C(=O)OC1CC2(C)OC(=CC2=O)C(=C)CC2OC(=O)C(COC)C12 (configuration not stated) | -4.08
23 | CN1CCN(C(=O)c2ccc3cc(CCNc4ncnc5ccc(C#N)cc45)ccc3c2)CC1 | -8.1
24 | C[C@@H](Oc1cc(-n2cnc3ccc(OC4CCN(C)CC4)cc32)sc1C(N)=O)c1ccccc1C(F)(F)F | -73.6
25 | C=C1C(=O)OC2C1CCC(=C)C1CC(OC(C)=O)C(=C)C12 (configuration not stated) | -8.53
26 | CN(C)c1nc(NC2CCC(NCCc3ccc(Br)cc3OC(F)(F)F)CC2)nc2ccccc12 (configuration not stated) | -42.3
27 | CC(Oc1cc(-n2cnc3ccc(CN4CCN(C)CC4)cc32)sc1C(N)=O)c1ccccc1C(F)(F)F (configuration not stated) | -38.1
28 | COc1ccc(CCO[C@@H]2O[C@H](CO[C@@H]3OC[C@H](O)[C@H](O)[C@H]3O)[C@@H](O)[C@H](O)[C@H]2O)cc1 | 1.06
29 | Cc1ccc([N+](=O)[O-])cc1S(=O)(=O)N(C)/N=C/c1cnc2ccc(Br)cn12 | -16.6
30 | COC(=O)C1=CO[C@@H](O[C@@H]2O[C@H](CO)[C@@H](O)[C@H](O)[C@H]2O)[C@H]2[C@@H]1CC(OC)O[C@@H]2C (some centres not stated) | -2.32
31 | CCS(=O)(=O)N1CCN(c2ccc(Nc3ncc(C(N)=O)c(NC4CC4)n3)cc2)CC1 | -8.46

Test system: not listed separately
Test: NCATS anti-infectives library activity on HEK293 viability as a counter-qHTS vs the C. elegans viability qHTS (AID 1745854); also: potency is read from the fitted curve at half-maximal effect
Settings: HEK293 viability counter-screen; series mostly up to 41.8 µM
In short: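 Cytotoxicity counter-screen to a worm viability qHTS: CellTiter-Glo luminescence read 10 min after reagent addition. Compounds (final up to 41.7 uM, a 1:5 dilution series) incubated 24 hr at 37C with 1,500 HEK293 cells per well; digitonin control.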

Row | SMILES | Potency
32 | COc1c2c(cc3c1-c1c(cc4c(c1OC)OCO4)CC(C)C(C)C3)OCO2 (configuration not stated) | inactive
33 | O=C(c1ccccc1)c1ccc2nc(NC(=O)c3csc(C4CCN(c5ncnc6ccsc56)CC4)n3)[nH]c2c1 | 10 µM (active)
34 | CCCCc1nc2cc(/C=C/C(=O)NO)ccc2n1CCN(CC)CC | inactive
35 | [N-]=[N+]=N[C@]1(CO)O[C@@H](n2ccc(=O)[nH]c2=O)[C@@H](O)[C@@H]1O | inactive
36 | CCOc1cc2ncc(C#N)c(Nc3ccc(F)c(Cl)c3)c2cc1NC(=O)/C=C/CN(C)C | inactive
37 | C[C@@]1(O)[C@H](O)[C@@H](CO)O[C@H]1n1ccc(N)nc1=O | inactive
38 | CN1CCc2nc(C(=O)N[C@@H]3C[C@@H](C(=O)N(C)C)CC[C@@H]3NC(=O)C(=O)Nc3ccc(Cl)cn3)sc2C1 | inactive
39 | CC(C)c1cc(C(=O)N2CC[C@H](NC(=O)C3CC3)C2)n[nH]1 | inactive
40 | CC(C)C(NC(=O)c1ccc2ccccc2n1)C(=O)NC(CC(=O)O)C(=O)COc1c(F)cccc1F (configuration not stated) | inactive
41 | Cc1cc(OCc2nnc(SC3CCCC3)n2-c2cccnc2)ccc1-c1ccc(S(C)(=O)=O)cc1 | 11.2 µM (active)
42 | CC(C)C[C@H](CC(=O)NO)C(=O)N[C@@H](Cc1ccc2ccccc2c1)C(=O)N[C@@H](C)C(=O)NCCN | inactive
